Data on 27 compounds can be found in PubChem BioAssay (Tox21).

Values joined by “and” are separate entries in the source; they are usually repeats but may differ in a detail not shown here. Identical values can stand only once. Inconclusive results are not listed. Active and inactive are the calls of the source. Calls come from the whole dose curve; as a rule, active = well fitted activation curve with a large enough effect in the repeat runs; inconclusive = weak or mixed curves; inactive = no such curve, though single readings can be large or run the other way.
% is set by controls: 0 for no effect and ±100 for the full control effect; potency is the fitted concentration of half-maximal effect.

For one assay, the target named is Nuclear receptor subfamily 1 group I member 2 (Rattus norvegicus) (UniProt Q9R1A7). Put plainly: Rat pregnane X receptor (rPXR) activation by small molecules, qHTS assay (AID 1346983). Note: nearly all actives have a fitted effect of over 20% in size. The following applies: rPXR luciferase reporter cells, One-Glo luminescence, 24 h; max activation: stronger effect = higher value. The method, boiled down: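 Luminescent readout (One-Glo luciferase, 30 min room temperature) followed 24 hr compound treatment at 37 C of rPXR cells plated 2,000 per well and preincubated 5hr; qHTS format with compounds delivered in DMSO.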
Sequence of Nuclear receptor subfamily 1 group I member 2 (Rattus norvegicus) (Q9R1A7 whole entry, looked up): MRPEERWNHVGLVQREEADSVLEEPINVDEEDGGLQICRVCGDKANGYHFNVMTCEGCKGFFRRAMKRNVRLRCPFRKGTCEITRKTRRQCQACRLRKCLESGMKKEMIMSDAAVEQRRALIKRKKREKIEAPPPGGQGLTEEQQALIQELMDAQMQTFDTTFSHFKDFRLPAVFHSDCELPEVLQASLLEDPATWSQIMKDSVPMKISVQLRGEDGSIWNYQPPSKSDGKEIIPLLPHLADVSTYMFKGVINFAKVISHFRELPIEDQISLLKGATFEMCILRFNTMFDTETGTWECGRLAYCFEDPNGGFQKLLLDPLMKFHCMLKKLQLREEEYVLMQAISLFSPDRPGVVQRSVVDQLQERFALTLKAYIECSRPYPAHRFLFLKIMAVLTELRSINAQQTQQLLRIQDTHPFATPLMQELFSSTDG
(In general: Quantitative high-throughput screening tests each substance at several concentrations.)
Consider `CC1=CCC(C(C)(C)O)CC1` (configuration not stated), for which the max activation is -1.16% (inactive).

Turning to `CC(=O)Oc1ccccc1C(=O)Nc1ncc([N+](=O)[O-])s1`, the max activation is -18.4% (inactive).

Regarding `Cc1cccc(N(C)C(=S)Oc2ccc3ccccc3c2)c1`, the max activation is 2.58% (inactive). Same read-out and setting: under `COc1ccc(OC)c(C(O)CNC(=O)CN)c1` (configuration not stated) stands 1.02% (inactive); under `O=CCCCC=O`, 4.17% (inactive). Regarding `COc1ccc(C(=O)CC(=O)c2ccc(C(C)(C)C)cc2)cc1`, the max activation is -2.2% (inactive). Same read-out and setting: the same measure for `Cc1[nH]c(=O)c(C#N)cc1-c1ccncc1`: 1.02% (inactive). Regarding `C#C[C@]1(O)CC[C@H]2[C@@H]3CCC4=Cc5oncc5C[C@]4(C)[C@H]3CC[C@@]21C`, the Potency is 7.94 µM (active). In the case of `Nc1ncnc2nc[nH]c12`, the max activation was 0.861% (inactive). As to `O=C(COc1ccc(Cl)cc1)N1CCN(Cc2ccc3c(c2)OCO3)CC1`, the max activation was 0.0978% (inactive). In the case of `Cc1c(C(N)=O)cc([N+](=O)[O-])cc1[N+](=O)[O-]`, the max activation was 0.724% (inactive).

Consider `C[Si](C)(C)O[Si](C)(C)C`, for which the max activation is -1.76% (inactive). The same measure, in the same setting: the same measure for `CN(C)CCN(Cc1cccs1)c1ccccn1`: -1.17% (inactive).

For `O=C(/C=C/c1ccccc1)OCc1ccccc1`, the max activation is -0.887% (inactive). On the same count and under the same terms, the same measure for `CCCC(=O)O`: -1.54% (inactive); for `OC[C@H]1O[C@@H]2O[C@H]3[C@H](O)[C@@H](O)[C@@H](O[C@H]4[C@H](O)[C@@H](O)[C@@H](O[C@H]5[C@H](O)[C@@H](O)[C@@H](O[C@H]6[C@H](O)[C@@H](O)[C@@H](O[C@H]7[C@H](O)[C@@H](O)[C@@H](O[C@H]8[C@H](O)[C@@H](O)[C@@H](O[C@H]1[C@H](O)[C@H]2O)O[C@@H]8CO)O[C@@H]7CO)O[C@@H]6CO)O[C@@H]5CO)O[C@@H]4CO)O[C@@H]3CO`: -2.34% (inactive); for `Nc1ncn([C@@H]2O[C@H](CO)[C@@H](O)[C@H]2O)c(=O)n1`: -11.1% (inactive).

As for `C[C@]12CCC(=O)C=C1CC[C@@H]1[C@@H]2C(=O)C[C@@]2(C)[C@H]1CC[C@]2(O)C(=O)CO`, the max activation was 0.346% (inactive).

Consider `CCCCC(CC)COC(=O)c1ccc(N(C)C)cc1` (configuration not stated), for which the max activation was -1.01% (inactive). Regarding `COc1cccc2c1C(=O)c1c(O)c3c(c(O)c1C2=O)C[C@@](O)(C(=O)CO)C[C@@H]3O[C@H]1C[C@H](N)[C@H](O)[C@H](C)O1`, the max activation is -0.0344% (inactive) and 3.76% (inactive).

Take `C=C(C)C1CC=C(C)CC1` (configuration not stated): the max activation was -4.17% (inactive). For `Nc1ccc(S(=O)(=O)Nc2cnc3ccccc3n2)cc1`, the max activation is 6.27% (inactive). On to `O=S(=O)(O)c1ccc(O)cc1`, for which the max activation was -1.73% (inactive).

For `O=C1c2cccc(O)c2C(=O)c2c(O)cccc21`, the max activation was -1.61% (inactive). On the same count and under the same terms, the same measure for `C#C[C@]1(O)CC[C@H]2[C@@H]3CCc4cc(OC)ccc4[C@H]3CC[C@@]21C`: 4.03% (inactive); for `CC(C)(C)NC(=O)[C@H]1CC[C@H]2[C@@H]3CC[C@H]4NC(=O)C=C[C@]4(C)[C@H]3CC[C@]12C`: -2.95% (inactive).

The target in the next assay is Nuclear receptor subfamily 1 group I member 2 (Homo sapiens) (UniProt O75469). The assay is described as follows: CYP3A4 induction through human pregnane X receptor (PXR) by small molecules, qHTS assay (AID 1346984). Note: nearly all actives have a fitted effect of over 40% in size. The conditions noted are these: DPX-2 HepG2 PXR, CYP3A4-luciferin luminescence, 24 h; series mostly up to 46.1 µM. An outline of the steps: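 DPX-2 HepG2 cells carrying a PXR response element and CYP3A4-promoter luciferase construct, treated with compounds 24 hr at 37C. Then P450-Glo CYP3A4 Luciferin-IPA substrate (3uM final) for 3 hr at 37C, One-Glo added, luminescence read.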
As to `CC1=CCC(C(C)(C)O)CC1` (configuration not stated), the Potency entry is “inactive”. Same read-out and setting: under `CC(=O)Oc1ccccc1C(=O)Nc1ncc([N+](=O)[O-])s1` stands “inactive”.

For the compound `Cc1cccc(N(C)C(=S)Oc2ccc3ccccc3c2)c1`, the Potency was 5.01 µM (active). On the same count and under the same terms, the same measure for `COc1ccc(OC)c(C(O)CNC(=O)CN)c1` (configuration not stated): “inactive”; for `O=CCCCC=O`: “inactive”. On to `COc1ccc(C(=O)CC(=O)c2ccc(C(C)(C)C)cc2)cc1`, for which the Potency result is “inactive”. The same measure, in the same setting: the same measure for `Cc1[nH]c(=O)c(C#N)cc1-c1ccncc1`: “inactive”; for `C#C[C@]1(O)CC[C@H]2[C@@H]3CCC4=Cc5oncc5C[C@]4(C)[C@H]3CC[C@@]21C`: “inactive”; for `Nc1ncnc2nc[nH]c12`: “inactive”.

As for `O=C(COc1ccc(Cl)cc1)N1CCN(Cc2ccc3c(c2)OCO3)CC1`, the Potency entry is “inactive”. Still for that read-out and setting: under `Cc1c(C(N)=O)cc([N+](=O)[O-])cc1[N+](=O)[O-]` stands “inactive”; under `C[Si](C)(C)O[Si](C)(C)C`, “inactive”. Still for that read-out and setting: under `CN(C)CCN(Cc1cccs1)c1ccccn1` stands “inactive”; under `CCCC(=O)O`, “inactive”. Consider `C[C@]12CC[C@H]3[C@@H](CCC4=CC(=O)CC[C@@]43C)[C@@H]1CC[C@@H]2C(=O)CO`, for which the Potency result is “inactive”.

In the case of `OC[C@H]1O[C@@H]2O[C@H]3[C@H](O)[C@@H](O)[C@@H](O[C@H]4[C@H](O)[C@@H](O)[C@@H](O[C@H]5[C@H](O)[C@@H](O)[C@@H](O[C@H]6[C@H](O)[C@@H](O)[C@@H](O[C@H]7[C@H](O)[C@@H](O)[C@@H](O[C@H]8[C@H](O)[C@@H](O)[C@@H](O[C@H]1[C@H](O)[C@H]2O)O[C@@H]8CO)O[C@@H]7CO)O[C@@H]6CO)O[C@@H]5CO)O[C@@H]4CO)O[C@@H]3CO`, the Potency result is “inactive”. For `Nc1ncn([C@@H]2O[C@H](CO)[C@@H](O)[C@H]2O)c(=O)n1`, the Potency result was “inactive”.

For `C[C@]12CCC(=O)C=C1CC[C@@H]1[C@@H]2C(=O)C[C@@]2(C)[C@H]1CC[C@]2(O)C(=O)CO`, the Potency result is “inactive”. For the compound `CCCCC(CC)COC(=O)c1ccc(N(C)C)cc1` (configuration not stated), the Potency entry was “inactive”. `COc1cccc2c1C(=O)c1c(O)c3c(c(O)c1C2=O)C[C@@](O)(C(=O)CO)C[C@@H]3O[C@H]1C[C@H](N)[C@H](O)[C@H](C)O1`: the Potency result is “inactive”.

For `C=C(C)C1CC=C(C)CC1` (configuration not stated), the Potency result is “inactive”.

As for `Nc1ccc(S(=O)(=O)Nc2cnc3ccccc3n2)cc1`, the Potency entry is “inactive”. The same measure, in the same setting: under `O=S(=O)(O)c1ccc(O)cc1` stands “inactive”; under `O=C1c2cccc(O)c2C(=O)c2c(O)cccc21`, “inactive”; under `C#C[C@]1(O)CC[C@H]2[C@@H]3CCc4cc(OC)ccc4[C@H]3CC[C@@]21C`, “inactive”. Still for that read-out and setting: under `CC(C)(C)NC(=O)[C@H]1CC[C@H]2[C@@H]3CC[C@H]4NC(=O)C=C[C@]4(C)[C@H]3CC[C@]12C` stands “inactive”.
